“And” between values parts separate entries of the source, which are not always exact repeats. Equal values may be shown once. Inconclusive results are not listed. The source made the active and inactive calls. Calls follow the shape of the dose curve; as a rule, active = well fitted inhibition curve with a large enough effect; inconclusive = small, poorly fitted or top-dose-only effect; inactive = flat fitted curve, though single readings scatter.
What was measured:
PAD = test: qHTS profiling for inhibitors of Plasmodium falciparum proliferation (AID 504749);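 also: 0% = DMSO vehicle and full inhibition = artemisinin control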; details: P. falciparum in erythrocytes, SYBR Green DNA, 72 h; series mostly up to 28.7 µM
How it was run: (§1)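 Three-day growth assay of blood-stage parasites in erythrocytes (0.3% parasitemia, 2.5% hematocrit) at 37 C, 5% CO2, quantified by SYBR Green DNA staining after overnight detergent lysis.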

PC15 = test: as above; details: P. falciparum in erythrocytes, SYBR Green DNA, 72 h; series mostly up to 28.7 µM
How it was run: as §1

PC26 = test: as above; details: P. falciparum in erythrocytes, SYBR Green DNA, 72 h; series mostly up to 28.7 µM
How it was run: as §1

PC49 = test: as above; details: P. falciparum in erythrocytes, SYBR Green DNA, 72 h; series mostly up to 28.7 µM
How it was run: as §1

SC27B = test: as above; details: P. falciparum in erythrocytes, SYBR Green DNA, 72 h; series mostly up to 28.7 µM
How it was run: as §1

TAB109 = test: as above; details: P. falciparum in erythrocytes, SYBR Green DNA, 72 h; series mostly up to 28.7 µM
How it was run: as §1

TAB113 = test: as above; details: P. falciparum in erythrocytes, SYBR Green DNA, 72 h; series mostly up to 28.7 µM
How it was run: as §1

TAB165 = test: as above; details: P. falciparum in erythrocytes, SYBR Green DNA, 72 h; series mostly up to 28.7 µM
How it was run: as §1

W2 = test: as above; details: P. falciparum in erythrocytes, SYBR Green DNA, 72 h; series mostly up to 28.7 µM
How it was run: as §1

CRL-7250 [1] = test: Cytotoxic Profiling of Annotated Libraries Using Quantitative High-Throughput Screening (AID 1296008); details: Five cell lines viability, CellTiter-Glo ATP luminescence, 48-72 h; max response: active compounds read low; also: potency is read from the fitted curve at half-maximal effect; as to max response: % is scaled to controls: 0 for no effect and ±100 for the full control effect
How it was run: (§2)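 Cytotoxicity was measured as CellTiter-Glo ATP luminescence, read after 10 min at room temperature. Compound treatment of the cells lasted 48 or 72 hr at 37 degrees Celsius in a qHTS format.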

HEK293 = test: as above; details: Five cell lines viability, CellTiter-Glo ATP luminescence, 48-72 h; max response: active compounds read low
How it was run: as §2

HaCat [2] = test: as above; details: Five cell lines viability, CellTiter-Glo ATP luminescence, 48-72 h; max response: active compounds read low
How it was run: as §2

KB-3-1 = test: as above; details: Five cell lines viability, CellTiter-Glo ATP luminescence, 48-72 h; max response: active compounds read low
How it was run: as §2

NIH3T3 = test: as above; details: Five cell lines viability, CellTiter-Glo ATP luminescence, 48-72 h; max response: active compounds read low
How it was run: as §2

HACAT [3] = test: qHTS assay to identify novel small-molecules to repurpose for Merkel cell carcinoma treatment (AID 1296009); details: MCC and control cell lines, CellTiter-Glo viability, 72 h; at 44.8 µM (top of the series) unless noted
How it was run: (§3)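 After compound transfer in DMSO, plates were kept 72 hr at 37 degree celsius. Luminescent ATP signal from CellTiter-Glo served as viability measure, normalized against DMSO and no-cell controls.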

MCC-13 = test: as above; details: MCC and control cell lines, CellTiter-Glo viability, 72 h; series mostly up to 46 µM
How it was run: as §3

MCC-26 = test: as above; details: MCC and control cell lines, CellTiter-Glo viability, 72 h; series mostly up to 46 µM
How it was run: as §3

MKL-1 = test: as above; details: MCC and control cell lines, CellTiter-Glo viability, 72 h; series mostly up to 46 µM
How it was run: as §3

CRL-7250 [4] = test: as above; details: MCC and control cell lines, CellTiter-Glo viability, 72 h; at 44.8 µM (top of the series) unless noted
How it was run: as §3
Also: nearly all actives have a fitted effect of over 60% in size.

NCc1cccnc1
inactive: Potency (PAD) | Potency (PC15) | Potency (PC26) | Potency (PC49) | Potency (SC27B) | Potency (TAB109) | Potency (TAB113) | Potency (TAB165) | Potency (W2) | max response (CRL-7250 [1]) -13.7% | max response (HEK293) -4.51% | outcome (HaCat [2]) | max response (KB-3-1) -3.91% | max response (NIH3T3) 3.43% | outcome (HACAT [3]) | Potency (MCC-13) | Potency (MCC-26) | Potency (MKL-1)

C[C@]12CC[C@H]3[C@@H](CC=C4C[C@@H](O)CC[C@@]43C)[C@@H]1CC[C@@H]2O
inactive: Potency (PAD) | Potency (PC15) | Potency (PC26) | Potency (PC49) | Potency (SC27B) | Potency (TAB109) | Potency (TAB113) | Potency (TAB165) | Potency (W2) | max response (CRL-7250 [1]) -19.9% | max response (HEK293) -6.75% | outcome (HaCat [2]) | max response (KB-3-1) -11.4% | max response (NIH3T3) 4.53% | outcome (HACAT [3]) | Potency (MCC-13) | Potency (MCC-26) | Potency (MKL-1)

CN1C[C@@H](NS(=O)(=O)N(C)C)C[C@@H]2c3cccc4c3c(cn4C)C[C@H]21
inactive: Potency (PAD) | Potency (PC15) | Potency (PC26) | Potency (PC49) | Potency (SC27B) | Potency (TAB113) | outcome (CRL-7250 [1]) | max response (HEK293) -5.36% | outcome (HaCat [2]) | max response (KB-3-1) -6.93% | max response (NIH3T3) -4.54% | outcome (CRL-7250 [4]) | outcome (HACAT [3]) | Potency (MCC-13) | Potency (MCC-26) | Potency (MKL-1)

COc1ccc(CN2CCNCC2)c(OC)c1OC
inactive: Potency (PAD) | Potency (PC15) | Potency (PC49) | Potency (SC27B) | Potency (TAB109) | Potency (TAB113) | Potency (TAB165) | max response (CRL-7250 [1]) 0.0195% | max response (HEK293) -9.25% | outcome (HaCat [2]) | max response (KB-3-1) 5.8% | max response (NIH3T3) 1.76% | outcome (HACAT [3]) | Potency (MCC-13) | Potency (MCC-26) | Potency (MKL-1)

C[C@]12CC[C@H]3[C@@H](CCC4=CC(=O)CC[C@@H]43)[C@@H]1CC[C@@H]2O
inactive: max response (CRL-7250 [1]) -5% | max response (HEK293) 0.616% | outcome (HaCat [2]) | max response (NIH3T3) -16.1% | outcome (HACAT [3]) | Potency (MCC-13) | Potency (MCC-26) | Potency (MKL-1)
active: Potency (KB-3-1) 11.6 µM and 20.6 µM

CCC(=O)OC1(c2ccccc2)CCN(C)CC1
inactive: max response (CRL-7250 [1]) -2.3% | max response (HEK293) -12.2% | max response (HaCat [2]) -5.78% | max response (KB-3-1) 2.4% | max response (NIH3T3) -0.056% | Potency (MCC-13) | Potency (MCC-26) | Potency (MKL-1)

COc1ccc(OC)c(CC(C)N)c1 (centres undefined)
inactive: max response (CRL-7250 [1]) -3.68% | max response (HEK293) -0.178% | outcome (HaCat [2]) | max response (KB-3-1) -0.889% | max response (NIH3T3) -6.71% | outcome (HACAT [3]) inactive [at 92 µM] | Potency (MCC-13) | Potency (MCC-26) | Potency (MKL-1)

— PubChem BioAssay (NCATS)
